The values below come from PubChem BioAssay AID1259415 (National Center for Advancing Translational Sciences (NCATS), 2018).

Out of some 410,000 compounds screened, about 18,000 (4.4%) were called active. Inconclusive results (about 7%) are left out. This excerpt belongs to a sample that is enriched for actives. Values without a mark were called inactive. No stated cut-off is given here; in the data, active means activity change below about -60%; inconclusive means no clear call, values can overlap the other calls; inactive means above about -39%.
On the % scale 0 is the no-effect control and ±100 the full control effect.

The test can be described thus: qHTS Assay for inhibitors of the human cytomegalovirus (HCMV). The conditions noted are these: HFF cells, HCMV-luciferase reporter, 72 h; at 57.5 µM; stronger effect = lower value. In a few lines:
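After 16 h attachment at 37C, HFF cells received test compound and HCMV-luciferase (1 PFU/cell); reporter luminescence read 72 h later, data normalized against buffer-only and known inhibitor Salinomycin.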
Take `N#Cc1nc(COc2ccc(-c3ccccc3)cc2)oc1NCc1cccnc1`: the activity change, negative = inhibition was -63.4% (active). With `Cc1cccc(CSc2nc3ccncc3n2CC(=O)N(C)C2CCCCC2)c1`, the activity change, negative = inhibition is 19.5%. For `CC(=O)c1cccc(-c2cnc3c(NC=O)cc(-c4ccc(N5CCN(C)CC5)cc4)cn23)c1` the value was 19.8%; for `O=C1/C(=C/c2cccs2)SC(=S)N1C1CCS(=O)(=O)C1` (stereo not drawn), -80.8% (active). As to `CCCCOC(=O)CCCc1ccc([N+](=O)[O-])cc1[N+](=O)[O-]`, the activity change, negative = inhibition is -14.8%. For `CN(C)CC1Oc2ccccc2OC1(O)c1ccccc1` (stereo not drawn) the value was -104% (active); for `CCOCCn1ccc2c(OCC(=O)NCc3ccc(C)cc3)cccc2c1=O`, 22.4%. Then `COC(=O)Cn1cnc2scc(-c3ccc(C)c(C)c3)c2c1=O`, with -22.1%. For `CCOC(=O)CNC(=O)CN1C(=O)CCSc2ccccc21` the value was 55.2%. Regarding `CNS(=O)(=O)c1ccc(NC(=O)Nc2ccc3c(c2)OCO3)cc1`, the activity change, negative = inhibition is 61.9%. For `Cn1c(=O)oc2cc(S(=O)(=O)CCC(=O)NCCc3ccc(Cl)cc3)ccc21` the value was 11.3%. Regarding `COc1cc(/C=N/O)cc(Br)c1OS(=O)(=O)c1ccc(C)cc1`, the activity change, negative = inhibition was -76.2% (active). As to `CC(C)c1ccc(S(=O)(=O)Nc2ccc(O)c(Sc3nc4ccccc4s3)c2)cc1`, the activity change, negative = inhibition is -0.0854%. Then `COc1ccc(S(=O)(=O)NCc2ccc(C(=O)N(C)Cc3ccco3)cc2)cc1`, with -13.3%. Then `CCOC(=O)C1(S(=O)(=O)c2ccc(Cl)cc2)CCN(Cc2ccccc2)CC1`, with -98.6% (active); and `O=C(Nc1ccc(OC(F)(F)F)cc1)C1CCCN(S(=O)(=O)c2ccc(Br)s2)C1` (stereo not drawn), with 6.14%; and `CC(=O)Nc1ccccc1OC(=O)N1CCOCC1`, with -15.8%.

Turning to `CCN(CC)P(=O)(/C(Cl)=C\Nc1c(C)n(C)n(-c2ccccc2)c1=O)N(CC)CC`, the activity change, negative = inhibition is 54%.

Consider `Cc1ccc(-n2c(SCC(=O)Nc3cccc(F)c3)nc3c(oc4ccccc43)c2=O)cc1C`, for which the activity change, negative = inhibition was -8.05%. For `Cc1ccc(C)c(Cn2c(=O)n(CCC(=O)NCc3ccc4c(c3)OCO4)c(=O)c3sccc32)c1` the value was -25.1%. Then `Cn1c(=O)cc(OCC(=O)N2CCN(c3ccccc3)CC2)c2ccccc21`, with 0.385%.

On to `O=C(COC(=O)c1cc([N+](=O)[O-])ccc1NCc1ccccc1)NC1CCCCC1`, for which the activity change, negative = inhibition was -19.2%. Then `Cc1noc(C)c1CSCC(=O)N(CCC(C)C)c1c(N)n(Cc2ccccc2)c(=O)[nH]c1=O`, with 4.61%; and `O=C(O)CSc1nccn1-c1cccc(Cl)c1`, with -24.9%. Then `Cc1ccc(S(=O)(=O)Nc2ccccc2CNc2c(C)n(C)n(-c3ccccc3)c2=O)cc1`, with -7.12%; and `FC(F)(F)c1nc(-c2ccccc2)ncc1-c1nnnn1-c1ccccc1`, with -66.2% (active); and `CCC(C)(C)n1nnnc1C(c1ccc(OC)c(OC)c1)N1CCN(C(=O)c2ccco2)CC1` (stereo not drawn), with -20.3%.

Turning to `Cc1ccc(Nc2nnc(-c3ccc(C)c(S(=O)(=O)N4CCCCC4)c3)c3ccccc23)cc1`, the activity change, negative = inhibition is -7.76%. On to `CCOC(=O)C(CCOc1cccc(CC)c1)C(=O)OCC`, for which the activity change, negative = inhibition is -23.8%. For `O=C(Cc1ccc(Cl)cc1)NCCN1CCN(C(=O)Cc2ccc(Cl)cc2)CC1` the value was -18.4%.

Regarding `CCc1ccc2ncc3c(-c4ccc(C)cc4)nn(CC(=O)NCc4ccccc4)c3c2c1`, the activity change, negative = inhibition is -6.71%. In the case of `CCN(C(=O)COC(=O)c1cc(S(=O)(=O)N2CCc3ccccc32)ccc1OC)C1CCS(=O)(=O)C1` (stereo not drawn), the activity change, negative = inhibition is -18%. Then `Cn1c(=O)n(C)c(=O)n(CC(=O)N2CCCCC2)c1=O`, with 32.3%; and `CCOc1ncccc1C(=O)Nc1ccc(S(=O)(=O)Nc2nc(C)cc(C)n2)cc1`, with 4.63%; and `O=C(CSc1ccc(/C=N/NC(=O)c2cccc(F)c2)o1)Nc1ccccc1`, with -21.6%. Then `CC(C)(C)c1ccc(C(=O)NCC(c2ccc(Cl)cc2)N2CCOCC2)cc1` (stereo not drawn), with -1.98%. Then `CCOc1ccc(NC(=O)c2c(NC(=O)Cc3ccccc3)sc3c2CCCCC3)cc1`, with -74.7% (active). With `COc1ccc(CNC(=O)c2ccc3c(c2)nc2n3CCOC2)c(OC)c1`, the activity change, negative = inhibition is 2.67%. For `CCOC(=O)c1c(NC(=O)c2ccc(S(=O)(=O)N(CC)CC)cc2)sc2c1CCCCC2` the value was 49.3%; for `COc1ccc(CCNc2nc(-c3ccc(Cl)cc3)cc(C(F)(F)F)n2)cc1OC`, -19.1%. For `CCc1ccc(OCC(=O)N2CCN(CC(=O)Nc3ccccc3Cl)CC2)cc1` the value was 11.8%; for `CCOC(=O)c1[nH]c(C)c(CCC(=O)NCc2ccccc2C)c1C`, -16.4%; for `O=C1NC(=O)N(CCc2ccc(F)cc2)C(=O)/C1=C/C=C/c1ccccc1`, -71.6% (active). Then `COc1cccc(NC(=O)COc2cccnc2[N+](=O)[O-])c1`, with 9.93%. `CC(C)(C)C1CCc2c(sc3nc(SCC(N)=O)nc(N)c23)C1` (stereo not drawn): the activity change, negative = inhibition was -100% (active). On to `CCOc1ccc(-c2cn(S(=O)(=O)c3cccc4nsnc34)nc2N)cc1`, for which the activity change, negative = inhibition is -29.7%. Then `O=c1n(Cc2cccc(C(F)(F)F)c2)c2ccccc2c2nc(-c3ccccc3)nn12`, with 26.8%; and `CCOC(=O)c1ccc(NC(=O)CCn2cnnn2)cc1`, with 20.5%; and `O=C(NCC(c1cccs1)N1CCOCC1)c1cc(Cl)ccc1[N+](=O)[O-]` (stereo not drawn), with -16.2%. In the case of `COc1ccc(Cl)cc1NC(=O)CSc1nc2ccccc2c2nc(-c3ccccc3)nn12`, the activity change, negative = inhibition was 11.6%. As to `COc1ccc(C2NC(=S)NC3=C2CCc2ccccc23)cc1OC` (stereo not drawn), the activity change, negative = inhibition was -13.4%.

In the case of `C/C(=N\NS(=O)(=O)c1ccc(Cl)cc1)c1ccc(NC(=O)c2ccco2)cc1`, the activity change, negative = inhibition was -65.3% (active). For `O=C(N/N=C/c1c(O)n(C2CC2)c(=S)[nH]c1=O)c1ccccc1` the value was -8.42%; for `CCOC(=O)NN1C(=O)c2ccccc2NC1c1ccccc1O` (stereo not drawn), 54.6%; for `COc1ccc2cc(-c3nc(Cl)c4c5c(sc4n3)CC(C)CC5)c(=O)oc2c1` (stereo not drawn), -12.7%.

`COc1ccc(CN2C(=O)CC(Cc3ccc(C)cc3)C2=O)cc1OC` (stereo not drawn): the activity change, negative = inhibition is -12.9%. For `Cc1ccc2nc(COc3cccc(NC(=O)c4cccc(Cl)c4)c3)cc(=O)n2c1` the value was 9.28%.

On to `CN(c1cccc(NC(=O)c2ccc(CN3CCc4ccccc4C3)cc2)c1)S(C)(=O)=O`, for which the activity change, negative = inhibition was -74.1% (active).
